Screens (PubChem BioAssay)
GoLoco inh red – blocks human Gai1 binding to RGS12 GoLoco peptide, red readout | P63096 | Gai1:RGS12 GoLoco peptide FP, rhodamine, 10 min | Potency, µM (series often up to 61.6 µM), for inactives: top-dose activity, negative = inhibition, hits mostly inhibitors | 0.44% of 230,000 active | AID 880; active means well fitted inhibition curve with a large enough effect, not every such curve was filed as active; inactive means no such curve, though single readings can be large or run the other way; further: potency means the concentration at half of the fitted maximal effect; nearly all actives have a fitted effect of over 30% in size
Sfp PPTase inh – inhibitors of Bacillus subtilis Sfp phosphopantetheinyl transferase. Q9F4F7. Biochemical Sfp PPTase activity, qHTS. Potency, µM, inactives show largest response in the series, negative = inhibition, actives largely listed as inhibitors. 3.5% of 310,000 active. AID 1490;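 further: the enzyme is Sfp with the accession as filed and its product quenches rhodamine fluorescence; potency means the concentration at half of the fitted maximal effect; 0% = enzyme reaction without inhibitor and -100% = no enzyme wells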
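Sfp 15 nM + cpd, 15 min RT; start w/ rhodamine-CoA 5 uM, BHQ-2-YbbR 12.5 uM (final); 50 mM Hepes pH 7.6, 10 mM MgCl2, 0.01% NP-40, 0.01% BSA; read 525/598 nm at 0 and 30 min.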
NPSR antagonist – blocks cAMP signaling of the human neuropeptide S receptor; CHO-NPSR cells, cAMP TR-FRET, antagonist mode; Potency, µM (highest dose often 38.3 µM), without a hit: at the top dose activity change, negative = inhibition, most hits filed as inhibitors; 1% of 220,000 active; further: potency means the concentration at half of the fitted maximal effect; nearly all actives have a fitted effect of over 50% in size
Target sequence (Q6W5P4 whole entry, looked up): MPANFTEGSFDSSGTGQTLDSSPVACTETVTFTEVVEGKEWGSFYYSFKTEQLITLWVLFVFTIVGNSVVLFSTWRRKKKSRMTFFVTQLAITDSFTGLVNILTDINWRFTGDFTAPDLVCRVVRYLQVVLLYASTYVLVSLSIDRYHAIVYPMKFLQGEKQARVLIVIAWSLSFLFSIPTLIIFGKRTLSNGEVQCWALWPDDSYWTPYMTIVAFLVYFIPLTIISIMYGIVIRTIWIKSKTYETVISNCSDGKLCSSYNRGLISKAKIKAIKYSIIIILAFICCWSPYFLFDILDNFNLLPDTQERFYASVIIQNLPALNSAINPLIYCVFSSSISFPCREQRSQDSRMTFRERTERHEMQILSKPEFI
Coupling enz – counter-screen for Giardia aldolase inhibitors: coupling enzyme system; 0.67% of 290,000 active; coupling enzyme system counterscreen, AmpLite Red fluorescence; AID 2472; activity change, negative = inhibition, % at 58.2 µM, hits read low; in the data active means activity change below about -30%
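Final compound at 57.5 uM, incubated 10 min at RT with coupling enzyme reagent (glyceraldehyde-3-phosphate), then 20 min with substrate and AmpLite Red detection. Fluorescence read at 525/598 nm; tests interference with the coupling assay, not aldolase inhibition.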
JMJD2E inh – blocks human JMJD2E demethylase activity | 1.6% of 230,000 active | JMJD2E catalytic domain, FDH-coupled NADH fluorescence (FDH is formaldehyde dehydrogenase) | Potency, µM (doses to about 57.1 µM), for inactives: at the highest dose activity change, negative = inhibition, hits mostly inhibitors | B2RXH2; active means well fitted inhibition curve with a large enough effect, not every such curve was filed as active; inconclusive means small, poorly fitted or top-dose-only effect, or another doubt; inactive means no such curve, though single readings can be large or run the other way;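 further: potency means the concentration at half of the fitted maximal effect; 0% = wells with enzyme and -100% = buffer wells without enzyme; nearly all actives have a fitted effect of over 50% in size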
ALDH1A1 inh – ALDH1A1 (human) enzyme inhibition. Purified ALDH1A1, NADH fluorescence, propionaldehyde substrate. P00352. AID 1030. Potency, µM (doses to about 75.3 µM), without a hit: top-dose activity, negative = inhibition, hits mostly inhibitors. 7.3% of 220,000 active; active means well fitted inhibition curve with a large enough effect, not every such curve was filed as active; inconclusive means small, poorly fitted or top-dose-only effect, or another doubt; inactive means no such curve, though single readings can be large or run the other way;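 further: potency means the concentration at half of the fitted maximal effect; plate controls were no enzyme wells and a reference inhibitor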
An asterisk follows results filed as active; ? = inconclusive; · = no result given; [ ] = another dose, or the depositor's remark. Hits are enriched below; roughly 8.5% of the tested compounds scored in any of these assays. Unless noted, the call rests on the fitted dose curve; in most records, active means well fitted curve in the direction sought with a large enough effect; inconclusive means small, poorly fitted or top-dose-only effect, or another doubt; inactive means no such curve, though single readings can be large; an effect the other way counts as inactive or inconclusive. Unless noted, on the % scale 0 is the no-effect control and ±100 the full control effect.

SMILES | GoLoco inh red | Sfp PPTase inh | NPSR antagonist | Coupling enz | JMJD2E inh | ALDH1A1 inh
Cc1cc(SCC(=O)OCC(=O)N2CCN(C(=O)c3ccco3)CC2)c(C)cc1Br | -15% | ? | -13%[46.1 µM] | 10 | -7% | 32µM*
CC1CCN(S(=O)(=O)c2cccc(C(=O)NNC(=O)c3ccco3)c2)CC1 | 1% | 2% | 8% | 5 | 2% | ·
COc1cc(NC(=S)NC(=O)c2ccccc2F)ccc1NC(=O)c1cccs1 | 38% | ? | -25% | 1 | 6% | ?
CCCN1C(=O)/C(=C/c2ccc(C)o2)SC1=Nc1ccc(OC)cc1 | -17% | 35µM* | ? | -4 | ? | 3.5µM*
COCCN1CCc2[nH]c(=S)[nH]c(=O)c2C1 | -12% | 56µM* | 10% | -1 | ? | ?
CC(C)(C)C(=O)Nc1nc2cc3c(cc2s1)OCO3 | 6% | 15% | 0% | 0 | 11% | ·
COc1cc([N+](=O)[O-])ccc1NC(=O)NCc1ccccn1 | · | 0% | · | -1 | · | ·
CC(C)C[C@H](NC(=O)[C@H](CC(C)C)NC(=O)[C@@H](Cc1c[nH]c2ccccc12)NC(=O)[C@H](Cc1ccccc1)NC(=O)[C@@H](Cc1c[nH]c2ccccc12)NC(=O)[C@H](CCC(N)=O)NC(=O)[C@H](CCC(N)=O)NC(=O)[C@@H]1CCCN1C(=O)[C@H](CCCCN)NC(=O)[C@@H]1CCCN1C(=O)[C@@H](CCCNC(=N)N)NC(=O)[C@@H]1CCCN1C(=O)CNC(=O)[C@H](CC(C)C)NC(=O)[C@H](CC(C)C)NC(=O)[C@H](Cc1ccc(O)cc1)NC(=O)CNC(=O)[C@H](C)NC(=O)[C@H](CO)NC(=O)[C@H](CC(N)=O)NC(=O)[C@H](CC(C)C)NC(=O)[C@@H](NC(=O)[C@H](Cc1c[nH]c2ccccc12)NC(=O)CN)[C@@H](C)O)C(N)=O | · | -27% | · | 5 | · | ·
COc1cccc(NC(=O)COC(=O)CC(NC(N)=O)c2ccc(Cl)cc2)c1 (configuration not stated) | -1% | 7% | 9% | -2 | -2% | ·
O=C(COc1ccc(OCc2ccccc2)cc1)NN=C1CCCC1 | 13% | 6% | -7% | 1 | 26% | 8.9µM*
Cc1ccc2c(c1C)NC(C(=O)O)C1CC=CC21 (configuration not stated) | 64% | 45µM* | -1%[46.1 µM] | -6 | 20µM* | 13µM*
CC(C)Oc1ccc(C(=O)CCN2CCCCC2)cc1 | -3% | -20% | -1%[46.1 µM] | 4 | -6% | 0.071µM*
CCC(=O)/C=C/C1C(C)=CCCC1(C)C (configuration not stated) | 1% | · | · | · | · | 13µM*
COc1cccc([C@@H]2Oc3ccc(OC)cc3C(=O)[C@H]2OC(=O)NS(=O)(=O)c2ccc(C)cc2)c1 | -1% | ? | · | -4 | -22% | 4%
COc1cc(NCCCC(C)N)c2ncccc2c1 (configuration not stated) | 28µM* | 56µM* | -21%[7.67 µM] | -58* | ? | 22µM*
COc1ccc(C2=NCCn3cccc32)c(OC)c1 | 2% | 30% | 5% | 3 | -2% | -3%
O=C(CN1C(=O)NC2(CCCCC2)C1=O)NCc1cccs1 | 2% | 8% | 8% | 2 | 2% | 10%
Cc1ccc(N/C=C(\C2OC(=O)c3ccccc32)[N+](=O)[O-])c(C)c1 (configuration not stated) | -1% | -5% | -19% | -5 | -6% | 3.5µM*
Cc1cc(NC(=O)CC(C)C)c(=O)n(Cc2c(F)cccc2Cl)c1 | · | 24% | · | -1 | · | ·
O=C(NCCc1ccc(F)cc1)c1cccc(NC(=O)c2ccccc2)c1 | · | 6% | · | 5 | · | ·
O=C(O)CCN1C(=O)C2C3C=CC(C2C1=O)C1C(=O)N(CCC(=O)O)C(=O)C31 (configuration not stated) | · | 11% | · | 4 | · | ·
CCCOc1ccc(/C=C2/C(=O)ON=C2C)cc1Cl | · | 50µM* | · | -2 | · | ·
Cc1cc(Cl)ccc1NC(=S)N1CCN(C(=O)c2ccco2)CC1 | · | 12% | · | · | · | ·
COc1ccccc1-c1ccc2ncnc(N(C)C)c2c1 | -1% | -3% | · | -6 | 2% | -8%
O=C(NNC(=S)NC(=O)c1ccc(Br)cc1)c1cccc([N+](=O)[O-])c1 | · | -6% | · | 7 | · | ·
SMILES | GoLoco inh red | Sfp PPTase inh | NPSR antagonist | Coupling enz | JMJD2E inh | ALDH1A1 inh
CCNc1nc(NC(C)C)nc(N(C#N)Cc2ccccc2)n1 | -67% | -16% | ? | 1 | 4% | 1.8µM*
COc1ccc2c(c1)c(CC(=O)O)c(C)n2Cc1ccc(Cl)cc1 | 5% | · | -6%[46.1 µM] | · | 5% | 25µM*
CC(=O)c1sc2nc(C)cc(C)c2c1N | 1% | 3% | -6%[46.1 µM] | 1 | ? | ?
Cc1cc(N/N=C(/CCC(=O)O)C(=O)O)nc2ccccc12 | 8% | 50µM* | 20% | 1 | ? | 2%
Cc1ccc(Nc2cc(C(=O)NCCCN3CCOCC3)c3ccccc3n2)cc1C | · | -5% | · | -2 | · | ·
Cc1cccc(NC(=O)c2ccc([N+](=O)[O-])s2)c1C | -6% | -3% | -20% | 1 | 1% | 0.89µM*
